An excerpt weighted towards active compounds, which were near 6.2% of everything screened.
KB-3-1 tox: qHTS assay for MDR1-selective chemotherapeutics: Primary screen using the parental adenocarcinoma cell KB-3-1; 400,000 compounds, 1.4% hits; KB-3-1 viability, CellTiter-Glo ATP luminescence, 72 h; Potency, µM (highest dose often 46.1 µM), most hits filed as cytotoxic; note: nearly all actives have a fitted effect of over 60% in size
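Parental KB-3-1 adenocarcinoma cells in phenol-red-free DMEM with 10% FBS were pin-treated with compounds at several concentrations, incubated 72 h at 37 °C, and viability read by CellTiter-Glo luminescence; concentration-effect curves were fitted after normalization.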
HT1080-NT tox: qHTS for induction of synthetic lethality in tumor cells producing 2HG: qHTS for the HT-1080-NT fibrosarcoma cell line. HT-1080-NT fibrosarcoma viability, CellTiter-Glo ATP luminescence, 48 h. Potency, µM (titrated, usually from 46.1 µM), most hits filed as cytotoxic. 360,000 compounds, 1.6% hits. AID 686970, 2013;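 note: NT is the 2HG producing partner of a matched IDH1 knockdown line; nearly all actives have a fitted effect of over 55% in size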
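Compounds were tested in concentration-response format on HT-1080-NT cells for 48 hours at 37 degrees C. Cell viability came from CellTiter-Glo luminescence; curves were classified by r2, response magnitude and activity.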
KB-V1 cytotox: qHTS assay for MDR1-selective chemotherapeutics: Primary screen using the drug-selected MDR subline cells KB-V1; KB-V1 MDR cells viability, CellTiter-Glo, 72 h; Potency, µM (top dose mostly 46.1 µM), usual class: cytotoxic; 400,000 compounds, 3.4% hits; AID 1347076, 2019; note: nearly all actives have a fitted effect of over 60% in size
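Luminescent ATP read-out (CellTiter-Glo, 10 min) measures survival of drug-selected KB-V1 MDR cells after 72 h, 37 degrees C compound exposure. Medium: phenol-red-free DMEM, 10% FBS. Values from fitted concentration-response curves.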
HT1080 IDH1KD tx: qHTS for induction of synthetic lethality in tumor cells producing 2HG: qHTS for the HT-1080-IDH1KD cell line; HT-1080 IDH1 knockdown viability, ATP luminescence, 48 h; Potency, µM (highest dose often 46.1 µM), usual class: cytotoxic; 360,000 compounds, 2% hits
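% activity derives from luminescence (CellTiter-Glo), normalised to DMSO and no-cell wells. HT-1080-IDH1KD cells, 750/well, had 48 h compound exposure at 37 °C.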
S2 tox: Viability Counterscreen for Primary qHTS for Inhibitors of ATXN expression; 400,000 compounds, 0.49% hits; S2 cells (HEK-293 line with an ATXN2-luciferase reporter) viability, CellTiter-Fluor protease fluorescence, 24 h; Potency, µM (titrated, usually from 56.7 µM), hits mostly cytotoxic; note: nearly all actives have a fitted effect of over 40% in size
ATXN2 expr inh: Primary qHTS for Inhibitors of ATXN expression; AID 1745845, 2022; HEK-293 ATXN2-luciferase reporter, luminescence, 24 h; Potency, µM (highest dose often 57 µM), actives largely listed as inhibitors; 360,000 compounds, 0.72% hits; note: nearly all actives have a fitted effect of over 55% in size
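qHTS (up to 57 uM final) was run with 24 h compound exposure of reporter cells at 37 °C. Each well was multiplexed: SteadyGlo luminescence measured ATXN2-luciferase expression after a fluorogenic Gly-Phe-AFC viability readout (25 uM final).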
Of the large screens only hits and unclear results are named; the others gave an inactive call. Calls come from the whole dose curve; as a rule, active = well fitted curve in the direction sought with a large enough effect; inconclusive = small, poorly fitted or top-dose-only effect, or another doubt; inactive = no such curve, though single readings can be large; an effect the other way counts as inactive or inconclusive.

C=CCOC(=O)C1=C(C)OC(N)=C(C#N)C1c1ccc(OC)c(CSc2ccccn2)c1 (centres undefined)	KB-V1 cytotox inconclusive, S2 tox inconclusive (no result: ATXN2 expr inh)
CCn1c(C)cc(/C=C2/SC(=O)N(C(C)C(=O)OC)C2=O)c1C (centres undefined)	KB-3-1 tox inconclusive, HT1080-NT tox inconclusive
O=[N+]([O-])c1cccc2[nH]cnc12	none (no result: HT1080-NT tox, HT1080 IDH1KD tx, S2 tox, ATXN2 expr inh)
COc1ccc(NC(=O)CN2c3cccc4cccc(c34)S2(=O)=O)cc1	none
CC(C)c1nnc(NC(=O)c2nc(S(=O)(=O)Cc3ccccc3)ncc2Cl)s1	KB-3-1 tox inconclusive, HT1080-NT tox 7.31µM, KB-V1 cytotox inconclusive, HT1080 IDH1KD tx 6.51µM, S2 tox inconclusive, ATXN2 expr inh inconclusive
COC(=O)c1c(C(=O)c2ccc(Br)cc2)n(C)c2ccccc12	KB-3-1 tox inconclusive, KB-V1 cytotox 21µM
COC(=O)c1cccc(Nc2c(-c3cc(Br)ccc3O)nc3nc[nH]n23)c1	KB-V1 cytotox inconclusive (no result: HT1080-NT tox, HT1080 IDH1KD tx)
COc1cc(-c2ccc(Cl)cn2)cc2c1OCCN(S(=O)(=O)C[C@]13CC[C@H](CC1=O)C3(C)C)C2	none (no result: KB-3-1 tox, HT1080-NT tox, KB-V1 cytotox, HT1080 IDH1KD tx, ATXN2 expr inh)
Cc1nc(SCC(=O)Nc2ccc(S(=O)(=O)N3CCOCC3)cc2)c2c(C)c(C)sc2n1	KB-3-1 tox 5.8µM, HT1080 IDH1KD tx inconclusive, ATXN2 expr inh inconclusive
CCN1CCN(C(c2cccs2)C(C)NS(=O)(=O)c2ccc(Br)cc2)CC1 (centres undefined)	KB-V1 cytotox 23µM
COc1ccc(C2=Nn3c(nnc3-c3ccccc3Cl)SC2)cc1OCC1CC1	KB-3-1 tox 2.9µM, KB-V1 cytotox inconclusive, S2 tox inconclusive, ATXN2 expr inh inconclusive (no result: HT1080-NT tox, HT1080 IDH1KD tx)
CCOC(=O)/C(=C\c1ccccc1)C(=O)c1cc(C(C)=O)c(Nc2ccccc2)s1	KB-V1 cytotox inconclusive, HT1080 IDH1KD tx 6.3µM, S2 tox 20µM, ATXN2 expr inh 11µM
COc1ccc2cc(CN(CC3CCCO3)C(=O)Nc3ccccc3OC)c(=O)[nH]c2c1 (centres undefined)	KB-3-1 tox 5.17µM, HT1080-NT tox 2.59µM, KB-V1 cytotox 11.6µM, HT1080 IDH1KD tx 2.31µM, S2 tox inconclusive
CC1CCN(S(=O)(=O)c2ccc(NC(=O)Cn3nnc(-c4ccccc4)n3)cc2)CC1	KB-3-1 tox inconclusive, HT1080-NT tox inconclusive, KB-V1 cytotox 14.6µM, HT1080 IDH1KD tx inconclusive
COc1ccc2c(c1)CCc1c(C(=O)Nc3c(C)nn(Cc4c(Cl)cccc4Cl)c3C)noc1-2	none (no result: HT1080-NT tox, HT1080 IDH1KD tx)
Cc1cc(N2CCN(c3ccccc3Cl)CC2)n2cc(-c3ccccc3)nc2n1	KB-3-1 tox inconclusive, KB-V1 cytotox 16.4µM, HT1080 IDH1KD tx inconclusive, S2 tox inconclusive, ATXN2 expr inh inconclusive
CCOC(=O)/C(=C\c1cccnc1)C(=O)c1cc(C(C)=O)c(Nc2ccccc2)s1	KB-3-1 tox 3.3µM, HT1080-NT tox 5.8µM, KB-V1 cytotox 6.5µM, HT1080 IDH1KD tx 4.1µM, S2 tox 4.5µM, ATXN2 expr inh 3.5µM
COc1ccccc1C(=O)Nc1nc2ccccc2[nH]1	KB-3-1 tox 2.3µM, HT1080-NT tox 1.5µM, KB-V1 cytotox 4.1µM, HT1080 IDH1KD tx 1.3µM, ATXN2 expr inh 0.32µM
CCN(CC)c1ccc(CN(C(=O)c2cc(=O)c3ccccc3o2)C2CCS(=O)(=O)C2)cc1 (centres undefined)	none (no result: HT1080-NT tox, HT1080 IDH1KD tx)
CN(C)CCCNS(=O)(=O)c1ccc(NC2CCCCCC2)c([N+](=O)[O-])c1	KB-3-1 tox 18µM, HT1080-NT tox inconclusive, KB-V1 cytotox inconclusive, HT1080 IDH1KD tx inconclusive
Cc1ccc(SCc2ccc(C(=O)NCc3ccncc3)cc2)cc1	KB-V1 cytotox 18µM
O=CNc1cc(-c2cccc(F)c2)cn2c(-c3ccc(F)cc3)cnc12	KB-V1 cytotox inconclusive
O=[N+]([O-])c1cc([N+](=O)[O-])c2cc3ccccc3nc2c1	KB-3-1 tox 3.66µM, HT1080-NT tox 16.4µM, HT1080 IDH1KD tx 4.61µM, S2 tox inconclusive
Cc1ccc(Cl)cc1N1CCN(c2cccc[n+]2C)CC1	KB-3-1 tox inconclusive, HT1080-NT tox inconclusive, KB-V1 cytotox inconclusive

Bioassay records deposited in PubChem BioAssay by National Center for Advancing Translational Sciences (NCATS).
